TDP1 cell CPT – qHTS for Inhibitors of human tyrosyl-DNA phosphodiesterase 1 (TDP1): qHTS in cells in presence of CPT; 420,000 compounds, 12% hits; Potency, µM (titrated, usually from 46.2 µM), for the others: top-dose activity change, negative = growth inhibition, actives largely listed as inhibitors; chicken DT40 Tdp1-/-;hTDP1 cells + 20 nM CPT, ATP luminescence, 48 h; further: potency means the concentration at half of the fitted maximal effect; nearly all actives have a fitted effect of over 55% in size
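Chicken DT40 Tdp1-/- cells stably complemented with human TDP1 were seeded at 400 cells/well in medium containing 20 nM camptothecin, exposed to pin-transferred compounds, and grown at 37 °C for at least 48 hr. Viability was read as ATP luminescence.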
ALOX12 inh – Primary qHTS assay for inhibitors of human arachidonate 12S-lipoxygenase (ALOX12): Round 2; AID 1671190, 2021; Polyunsaturated fatty acid lipoxygenase ALOX12 (Homo sapiens), P18054; Potency, µM (series often up to 108 µM), inactives show at the top dose activity change, negative = inhibition, actives largely listed as inhibitors; 580,000 compounds, 1.1% hits; purified 12hLO, xylenol orange hydroperoxide absorbance; further: potency means the concentration at half of the fitted maximal effect
Target sequence (P18054 whole entry, looked up): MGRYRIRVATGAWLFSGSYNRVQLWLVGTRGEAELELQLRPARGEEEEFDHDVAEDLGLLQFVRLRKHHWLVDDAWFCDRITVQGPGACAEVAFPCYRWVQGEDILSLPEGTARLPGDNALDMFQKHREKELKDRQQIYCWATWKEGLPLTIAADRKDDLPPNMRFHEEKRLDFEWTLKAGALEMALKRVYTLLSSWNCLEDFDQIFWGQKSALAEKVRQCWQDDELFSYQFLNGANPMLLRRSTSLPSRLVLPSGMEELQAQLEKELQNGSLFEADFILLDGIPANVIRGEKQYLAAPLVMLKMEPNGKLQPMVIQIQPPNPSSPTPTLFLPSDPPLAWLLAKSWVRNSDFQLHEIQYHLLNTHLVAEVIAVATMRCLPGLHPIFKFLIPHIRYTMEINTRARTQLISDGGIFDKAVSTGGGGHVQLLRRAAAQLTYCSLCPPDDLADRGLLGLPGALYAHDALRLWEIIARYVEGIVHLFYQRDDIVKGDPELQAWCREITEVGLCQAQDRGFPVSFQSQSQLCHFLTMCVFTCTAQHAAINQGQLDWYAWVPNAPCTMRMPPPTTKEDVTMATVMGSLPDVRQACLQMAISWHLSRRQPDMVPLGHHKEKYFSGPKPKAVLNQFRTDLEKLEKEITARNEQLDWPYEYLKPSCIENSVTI
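Purified human 12hLO at 150 nM in 25 mM Hepes, 0.01% Triton X-100, pH 7.0, preincubated 15 min at room temperature with compound. Reaction started with 40 uM arachidonic acid, 30 min at room temperature. Hydroperoxide measured by Fe-xylenol orange, 573/405 nm absorbance ratio.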
IL1B secr inh – qHTS for Inhibitors of Inflammasome Signaling: IL-1-beta AlphaLISA Primary Screen. activity change, % at 57.5 µM. THP-1 LPS/ATP IL-1B secretion, AlphaLISA, 16 h; active compounds read low. 360,000 compounds, 4.7% hits; in the data active means activity change below about -50%; inconclusive means mostly about -30% to -49%
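Secreted IL-1B measured by AlphaLISA bead assay after 16 h compound exposure of THP-1 cells; compounds (final up to 57.5 uM) added 1 h before LPS (250 ng/mL) and ATP (1.25 mM) stimulation; lower signal means less secretion.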
HT1080NT lethal – qHTS for induction of synthetic lethality in tumor cells producing 2HG: qHTS for the HT-1080-NT fibrosarcoma cell line; HT-1080-NT fibrosarcoma viability, CellTiter-Glo ATP luminescence, 48 h; AID 686970, 2013; Potency, µM (titrated, usually from 46.1 µM), for the others: at the top dose activity, negative = less viability, actives largely listed as cytotoxic; 360,000 compounds, 1.6% hits;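 further: NT is the 2HG producing partner of a matched IDH1 knockdown line; potency means the concentration at half of the fitted maximal effect; 0% = DMSO-treated cells and -100% = media-only wells without cells; nearly all actives have a fitted effect of over 55% in size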
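Luminescent CellTiter-Glo readout after 48 hours of compound exposure at 37 degrees C defined viability of HT-1080-NT cells. Activity was normalized to DMSO wells and cell-free media wells; concentration-response curves were fitted and assigned curve classes.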
DT40 TDP1 no CPT – qHTS for Inhibitors of human tyrosyl-DNA phosphodiesterase 1 (TDP1): qHTS in cells in absence of CPT; DT40 Tdp1-/- hTDP1 cells, no CPT, ATP luminescence, 48 h; Potency, µM (doses to about 46.2 µM), for inactives: top-dose activity change, negative = growth inhibition, usual class: inhibitors; 420,000 compounds, 15% hits; AID 686978, 2013; further: potency means the concentration at half of the fitted maximal effect; nearly all actives have a fitted effect of over 55% in size
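Chicken DT40 Tdp1-/- cells complemented with human TDP1, screened without camptothecin (DMSO vehicle only), 400 cells/well. Compounds pin-transferred, cells incubated at 37 °C for at least 48 hr. Growth read as ATP-dependent luminescence (CellTiter-Glo, 30 min at RT).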
HT1080 IDH1KD tx – qHTS for induction of synthetic lethality in tumor cells producing 2HG: qHTS for the HT-1080-IDH1KD cell line | HT-1080 IDH1 knockdown viability, ATP luminescence, 48 h | Potency, µM (doses to about 46.1 µM), inactives show at the highest dose activity, negative = toxicity, most hits filed as cytotoxic | 360,000 compounds, 2% hits | AID 686971, 2013;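 further: potency means the concentration at half of the fitted maximal effect; 0% = DMSO wells and -100% = cell-free medium wells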
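Knockdown cells (IDH1KD HT-1080) received compounds 2 h after plating at 750 cells/well and were kept 48 h at 37 °C in 5% FBS RPMI. A CellTiter-Glo luminescence read gave % activity for curve fitting.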
* marks the source's active call; other numbers are inactive results; [ ] = dose if it differs, or a comment. Only a selection was taken, and hits are over-represented in it overall. Unless noted, the call rests on the fitted dose curve; in most records, active means well fitted curve in the direction sought with a large enough effect; inconclusive means small, poorly fitted or top-dose-only effect, or another doubt; inactive means no such curve, though single readings can be large; an effect the other way counts as inactive or inconclusive. Unless noted, on the % scale 0 is the no-effect control and ±100 the full control effect.

`Cc1ccc(NS(=O)(=O)c2cc3c4c(cccc4c2)C(=O)NC3=O)cc1` gave TDP1 cell CPT inconclusive, ALOX12 inh -18%, IL1B secr inh 14, HT1080NT lethal inconclusive, DT40 TDP1 no CPT 9.2µM* and HT1080 IDH1KD tx inconclusive.
`CCn1nnc(-c2ccccc2NC(=O)c2cc(OC)cc(OC)c2)n1` gave TDP1 cell CPT inconclusive, ALOX12 inh 22%, IL1B secr inh -9, HT1080NT lethal -2%, DT40 TDP1 no CPT inconclusive and HT1080 IDH1KD tx 12%.
Screening CSC(=S)NCc1cccnc1 returned TDP1 cell CPT 2.9µM*, ALOX12 inh 6%, IL1B secr inh -63*, HT1080NT lethal inconclusive, DT40 TDP1 no CPT 3.3µM* and HT1080 IDH1KD tx inconclusive.
Cc1cc(C)c2nc(N(CCCN(C)C)C(=O)c3ccc4c(c3)CCCC4)sc2c1 was read as TDP1 cell CPT 21µM*, ALOX12 inh inconclusive, IL1B secr inh -78*, HT1080NT lethal -15%, DT40 TDP1 no CPT 10µM* and HT1080 IDH1KD tx inconclusive.
`CCCCCCc1nc2ccccc2c(=O)n1NC(=O)c1c(O)c2c(n(CC(C)C)c1=O)CCCC2` gave TDP1 cell CPT 4.6µM*, ALOX12 inh -16%, IL1B secr inh -13, HT1080NT lethal -13%, DT40 TDP1 no CPT 3.3µM* and HT1080 IDH1KD tx -30%.
`CC1=NN(C(=O)COc2ccccc2)C(O)(c2ccccc2)C1` (configuration not stated) gave TDP1 cell CPT 5.8µM*, ALOX12 inh -17%, IL1B secr inh 13, HT1080NT lethal 10%, DT40 TDP1 no CPT inconclusive and HT1080 IDH1KD tx 6%.
`O=C(/C=C/c1cccc(Br)c1)N1CCN(c2cccc(C(F)(F)F)c2)CC1` gave TDP1 cell CPT -2%, ALOX12 inh inconclusive, IL1B secr inh -25, HT1080NT lethal -18%, DT40 TDP1 no CPT 12% and HT1080 IDH1KD tx -19%.
For c1ccn2cc(C34CC5CC(CC(C5)C3)C4)nc2c1 the results were TDP1 cell CPT inconclusive, ALOX12 inh 1%, IL1B secr inh 6, HT1080NT lethal -15%, DT40 TDP1 no CPT 18µM* and HT1080 IDH1KD tx -22%.
Screening COc1ccc(Cn2c(CO)cnc2SCc2ccccc2)cc1 returned TDP1 cell CPT inconclusive, ALOX12 inh 0% and DT40 TDP1 no CPT inconclusive.
For O=C1NC2(CN(C(=O)Cc3ccccc3)C2)Oc2ccccc21 the results were ALOX12 inh 21%[176 µM].
`COc1cccc(/C=N/Nc2ccccc2C(=O)O)c1O` gave TDP1 cell CPT -8%, ALOX12 inh inconclusive, IL1B secr inh -2, HT1080NT lethal -2%, DT40 TDP1 no CPT -1% and HT1080 IDH1KD tx 0%.
Screening CN(Cc1ccccc1)C(=O)c1ncn(Cc2ccccc2)c1C(=O)N(C)Cc1ccccc1 returned TDP1 cell CPT inconclusive, ALOX12 inh 4%, IL1B secr inh -3, HT1080NT lethal 0%, DT40 TDP1 no CPT 18µM* and HT1080 IDH1KD tx -1%.
COC(=O)N/N=C\c1c(C)[nH]n(-c2ccccc2)c1=O was read as TDP1 cell CPT 2%, ALOX12 inh 5%, IL1B secr inh 8, HT1080NT lethal 16%, DT40 TDP1 no CPT -13% and HT1080 IDH1KD tx -3%.
Screening Cc1cc(C)c2c(N)c(-c3nnc(SCc4ccc(Cl)cc4)n3C)sc2n1 returned TDP1 cell CPT -4%, ALOX12 inh 194%, IL1B secr inh 23, HT1080NT lethal 6%, DT40 TDP1 no CPT inconclusive and HT1080 IDH1KD tx 8%.
Nc1nnc(CC(=O)N/N=C/c2cccc([N+](=O)[O-])c2)s1 was read as TDP1 cell CPT -6%, ALOX12 inh -3%, IL1B secr inh -13, HT1080NT lethal -1%, DT40 TDP1 no CPT -7% and HT1080 IDH1KD tx -1%.
CC(C)(C)c1ccc(-n2ncc3c2CCCC3NC(=O)C2(C(N)=O)CC2)cc1 (configuration not stated) was read as TDP1 cell CPT 5.8µM*, ALOX12 inh 0%, IL1B secr inh inconclusive, HT1080NT lethal inconclusive, DT40 TDP1 no CPT 1.8µM* and HT1080 IDH1KD tx inconclusive.
`Cc1ccc(N=Nc2c(N)[nH]n3c(=O)cc(-c4ccccc4)nc23)cc1` gave TDP1 cell CPT inconclusive, ALOX12 inh 0%, IL1B secr inh 5, HT1080NT lethal 4%, DT40 TDP1 no CPT 15µM* and HT1080 IDH1KD tx 0%.
For O=C(CN1C(=O)COc2ccc(Cl)cc21)Nc1cccc(F)c1 the results were TDP1 cell CPT inconclusive, ALOX12 inh 3% and DT40 TDP1 no CPT inconclusive.
For CC1=C(C(=O)N2CCN(c3ccccc3)CC2)C2(CCCCC2)OC1=O the results were TDP1 cell CPT -24%, ALOX12 inh 0% and DT40 TDP1 no CPT -27%.
`C[C@H](CO)N1C[C@H](C)[C@@H](CN(C)C(=O)Nc2ccc(C(F)(F)F)cc2)Oc2ccc(NS(=O)(=O)c3ccccc3)cc2C1=O` gave TDP1 cell CPT 3.7µM*, ALOX12 inh 0%, IL1B secr inh -12, HT1080NT lethal -14%, DT40 TDP1 no CPT inconclusive and HT1080 IDH1KD tx -24%.
For CCCCNC1C(CC)C(CCC)C(C#N)(C#N)C1(C#N)C#N (configuration not stated) the results were TDP1 cell CPT 13µM*, IL1B secr inh -118*, HT1080NT lethal inconclusive, DT40 TDP1 no CPT 8.2µM* and HT1080 IDH1KD tx inconclusive.
`Cc1ccc(N2C(=O)CSC23C(=O)N(CC(=O)NCCc2ccccc2)c2ccccc23)cc1C` (configuration not stated) gave TDP1 cell CPT inconclusive, ALOX12 inh 0% and DT40 TDP1 no CPT inconclusive.
`O=C(CCc1c(-c2ccc(F)cc2)[nH]c2ccccc12)N1CCCC1` gave ALOX12 inh 6%.
Cc1cc(C)c(C(=O)Nc2ccccc2)c(SCC(=O)Nc2ccc(Br)cc2C)n1 was read as TDP1 cell CPT 16µM*, ALOX12 inh 3% and DT40 TDP1 no CPT 23µM*.
For CC(C)S(=O)(=O)C1=NSC2=NC(=O)/C(=C\c3ccc(-c4ccccc4)o3)C(=N)N21 the results were TDP1 cell CPT -16%, ALOX12 inh 25µM*, IL1B secr inh 38, HT1080NT lethal -3%, DT40 TDP1 no CPT inconclusive and HT1080 IDH1KD tx 0%.

Bioassay records: PubChem BioAssay, National Center for Advancing Translational Sciences (NCATS)
